Data published in PubChem BioAssay (NCATS).
A number with no mark means an inactive call. The rule behind the calls is not given here.

tested on: HIV-1 nucleocapsid protein NCp7 (binding to TG oligonucleotide); assay: HIV Nucleocapsid (AID 346); conditions: HIV-1 NC / fluorescein-TGTGTGTG probe, fluorescence polarization;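 note: potency is for inhibitors that block NC binding and lower polarization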
Summary of the method: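 Fluorescence polarization binding of 100 nM HIV-1 NC to 10 nM fluorescein-labelled TG4xF oligonucleotide. Buffer was Hepes pH 7.5 with 250mM NaCl, 1uM ZnCl2, TCEP and 2-mercaptoethanol. Compounds were incubated 1 hr at room temperature before the read.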
Potency is the fitted concentration of half-maximal effect.

Compound	Potency [µM]
COc1ccccc1CNc1ncncc1-c1ccccc1Cl	> 20
CN(C)c1ccc(-c2nc(Nc3ccncc3)c3ccccc3n2)cc1	> 20
CS(=O)(=O)Nc1cccc(-c2ccc3ncnc(NC4CCNCC4)c3c2)c1	> 20
O=C(Nc1ccccc1)N1CCCC2(CCNCC2)C1	> 20
N#Cc1cccc(NC(=O)N2CCC3(CC2)CCN(C(=O)c2csnn2)CC3)c1	> 20
O=c1cnc2cnc(N3CCOCC3)nc2n1CCc1ccccc1	> 20
O=C(c1ccncc1)N1CCC[C@@]2(CCN(Cc3ccccc3)C2)C1	> 20
COc1ccc(-n2c(=O)c(-c3cccc(C#N)c3)nc3cnc(N4CCNCC4)nc32)cc1	> 20
CN(Cc1ccco1)c1ncnc2ccc(-c3ccoc3)cc12	> 20
CCNc1ncc2nc(-c3ccccc3)c(=O)n(Cc3ccc(F)cc3)c2n1	> 20
c1nc(N2CCOCC2)c2cc(-c3ccoc3)ccc2n1	> 20
Cc1noc(C)c1C(=O)N1CCC[C@@]2(CCN(C(=O)NC(C)C)C2)C1	> 20
N#Cc1cccc(NC(=O)N2CC[C@@]3(CCCN(C(=O)c4cnccn4)C3)C2)c1	> 20
O=S(=O)(c1ccccc1)N1CCC2(CCCN(Cc3nccs3)C2)CC1	> 20
COc1ccccc1CCn1c(=O)c(-c2cccc(F)c2)nc2cncnc21	> 20
CN1CCN(c2ncncc2-c2ccccc2Cl)CC1	> 20
COCCn1c(=O)c(-c2cn(C)c3ccccc23)nc2cnc(Oc3cccc(Cl)c3)nc21	> 20
COCC(=O)N1CCC2(CCCN(c3ccccn3)C2)CC1	> 20
Cn1cc(-c2nc3cncnc3n(Cc3ccccc3Cl)c2=O)c2ccccc21	> 20
O=C(c1cccc(F)c1)N1CCC2(CC1)CN(c1ccccn1)C2	> 20
COc1ccc(Oc2ncc3ncc(=O)n(CCc4ccccc4)c3n2)cc1	> 20
Cn1c(=O)cnc2cnc(Nc3ccccc3)nc21	> 4
COCCNc1ncnc2ccc(-c3ccccc3C(F)(F)F)cc12	> 20
c1ccc2c(N3CCNCC3)nc(-c3ccoc3)nc2c1	> 20
